# The list is not random: actives were taken first. Their share in the collection is about 4.1%.
# HEK293 cAMP ctrl: counter-screen for TSHR agonists: cAMP increase in parental HEK293 | parental HEK293 CNG cAMP sensor, membrane potential fluorescence | Potency, µM (series often up to 57.1 µM), usual class: activators | 2.5% of 73,000 active | AID 938; further: nearly all actives have a fitted effect of over 55% in size
#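 Counterscreen for endogenous-receptor signalling: CNG-channel HEK 293 cells report cAMP rise by membrane depolarization. After 60 min dye equilibration with 100 uM RO 20-1724, compounds incubated 30 min before bottom-read fluorescence at 590 nm.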
# GBA activity: alters purified human glucocerebrosidase activity. P04062. purified enzyme, resorufin glucoside fluorescence (screen aimed at inhibitors), 20 min. Potency, µM. 1.1% of 48,000 active; in the data active means potency below about 15 µM; inconclusive means mostly about 16 µM to 33 µM;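 further: the screen sought inhibitors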
# Target sequence (P04062 whole entry, looked up): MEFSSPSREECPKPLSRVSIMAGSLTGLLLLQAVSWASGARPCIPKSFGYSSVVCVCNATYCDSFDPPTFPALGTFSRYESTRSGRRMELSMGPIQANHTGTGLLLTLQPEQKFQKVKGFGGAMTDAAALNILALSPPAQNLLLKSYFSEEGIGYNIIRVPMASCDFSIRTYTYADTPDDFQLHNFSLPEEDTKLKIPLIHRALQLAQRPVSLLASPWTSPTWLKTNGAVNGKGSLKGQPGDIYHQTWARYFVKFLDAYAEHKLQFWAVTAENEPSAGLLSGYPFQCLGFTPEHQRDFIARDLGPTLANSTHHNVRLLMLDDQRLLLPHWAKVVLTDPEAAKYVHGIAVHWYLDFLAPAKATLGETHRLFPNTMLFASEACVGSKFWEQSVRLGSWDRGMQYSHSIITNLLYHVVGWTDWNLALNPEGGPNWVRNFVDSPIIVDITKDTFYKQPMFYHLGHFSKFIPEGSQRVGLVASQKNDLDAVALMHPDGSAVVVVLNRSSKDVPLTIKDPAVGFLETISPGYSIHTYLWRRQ
#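 Compounds titrated against 0.2 nM normal enzyme, 30 uM resorufin beta-D-glucopyranoside substrate, citrate/phosphate buffer with taurocholate and tween-20, pH 5.9. Reaction ran 20 min at room temperature; fluorescence (Ex 548/Em 600) gave AC50.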
# Ub-GFP proteasome: inhibits proteasome, raising ubiquitin-GFP reporter fluorescence; 67,000 tested, under 10 active; Potency, µM (highest dose often 45.9 µM), actives largely listed as activators; Ubiquitin-GFP reporter cells, proteasome inhibition, GFP fluorescence; response scale: untreated = 0%, 10 µM MG-132 = 100%; active means well fitted activation curve with a large enough effect, not every such curve was filed as active; inconclusive means small, poorly fitted or top-dose-only effect, or another doubt; inactive means no such curve, though single readings can be large or run the other way
#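 U2OS cells expressing ubiquitin(G76V)-GFP, seeded overnight in 0.5% FBS medium, then treated 4 hr at 37 C across 46 uM to 2.9 nM. GFP-positive cells counted by laser cytometry (488 ex/515 em); %activity scaled between basal and 10 uM MG-132.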
# Bst PK mod: pyruvate kinase (B. stearothermophilus) modulation; purified pyruvate kinase, luminescence ATP production; ribose 5-phosphate activator present at AC10; Potency, µM; 1.2% of 51,000 active; in the data active means potency below about 11 µM; inconclusive means mostly about 12 µM to 25 µM;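 the screen sought inhibitors and activators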
# TSHR ag: TSH receptor (human) agonism; P16473; HEK293-CNG-TSHR cells (CNG channel as cAMP sensor), membrane potential dye, cAMP; Potency, µM (titrated, usually from 57.1 µM), actives largely listed as activators; 0.48% of 73,000 active; AID 926; active means well fitted activation curve with a large enough effect in the main read-out, with a control signal flat, not every such curve was filed as active; inconclusive means small, poorly fitted or top-dose-only effect, or a change in a side signal; inactive means no such curve, though single readings can be large or run the other way; reference of the percent scale not stated here;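 further: the control signal comes from parental cells without the receptor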
#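 HEK 293 cells stably expressing TSHR and a cAMP-gated CNG channel; parental CNG-only cells as counterscreen. Cells preloaded 60 min with membrane potential dye plus 100 uM RO 20-1724, then compound 30 min; fluorescence read at 590 nm.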
# USP2a inhib: inhibitors of human ubiquitin-specific protease USP2a; USP2a enzymatic assay, qHTS inhibition; Potency, µM (top dose mostly 38.3 µM), actives largely listed as inhibitors; 0.1% of 60,000 active; AID 927; further: nearly all actives have a fitted effect of over 60% in size
#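 Inhibition is measured in a cell-free coupled assay with 20 nM USP2 core, 20 nM Ub-PLA2 and 20 uM NBD C6-HPC, 2.5 h incubation. Activity normalized to NEM control.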
# A number is an active result; n = inactive; u = inconclusive; x = no result shown; [ ] = another dose, or the depositor's remark. Unless noted, the call rests on the fitted dose curve; in most records, active means well fitted curve in the direction sought with a large enough effect; inconclusive means small, poorly fitted or top-dose-only effect, or another doubt; inactive means no such curve, though single readings can be large; an effect the other way counts as inactive or inconclusive.
SMILES,HEK293 cAMP ctrl,GBA activity,Ub-GFP proteasome,Bst PK mod,TSHR ag,USP2a inhib
COc1cccc(-c2nn(C)c3sc(C(=O)N4CCOCC4)cc23)c1,n,x,n,x,n,x
COc1ccc(C(c2nnnn2CC2CCCO2)N2CCN(c3cccc(C)c3C)CC2)cc1 (centres undefined),7.9µM,x,n,n,u,n
Cc1ccc(-n2ncc(C#N)c2/N=C/N2CCCCCC2)cc1,31.6µM,n,n,n,u,n
c1ccc2c(c1)Cc1cc3cc4c(cc3nc1-2)OCO4,n,x,x,x,x,x
CN[C@@H]1NC(=O)c2ccccc2N1Cc1ccc(F)cc1,n[11.4 µM],x,n[9.17 µM],x,n[11.4 µM],x
CC1(C)[C@@H](OC(=O)CCC(=O)O)CC[C@@]2(C)[C@H]1CC[C@@]1(C)[C@H]2C(=O)C=C2[C@H]3C[C@](C)(C(=O)O)CC[C@]3(C)CC[C@@]21C,n,x,n,x,n,n
COC(=O)[C@@]1(Cc2ccccc2)[C@H]2c3cc(C(=O)N(C)C)n(Cc4nc5ccccc5[nH]4)c3C[C@H]2CN1C(=O)c1ccccc1,n,x,x,x,n,x
CCC1CCCCN1C(=O)COC(=O)c1cc2ccccc2cc1O (centres undefined),32µM,n,n,n,u,n
CCCCC(c1nnnn1C1CCCC1)N1CCN(C2CCCCC2)CC1 (centres undefined),2.5µM,n,n,n,u,n
NC(=O)c1ccc(-c2ncc(-c3ccccc3)o2)cc1,n,n,n,4,n[11.4 µM],n
N[C@@H](Cc1cc(CP(=O)(O)O)cc(-c2ccccc2Cl)c1)C(=O)O,n,x,n,x,n,x
Cc1ccc(-c2nnc(-c3ccccc3)o2)cc1Br,x,x,x,n,x,x
CCCCCCCCCCCCC[N+](C)(C)Cc1ccccc1,x,x,x,x,x,n
O=C(CSc1nnc(-c2ccc(Cl)s2)o1)N1CCc2ccccc21,n,n,n,n,n,n
O=C(c1ccco1)N1CCC2(CC1)CN(c1cccc(-c3ccccc3)c1)C2,n,x,n,x,n,n
Clc1ccc2c(c1)C1OCCC1C(c1ccco1)N2 (centres undefined),n,n,n,9.64,x,n
Cc1noc(C)c1CSc1nc2ccccc2c(=O)n1-c1ccccc1,10µM,n,n,n,u,n
C=CCCCC,n,x,x,x,u,x
COc1ccc(-c2noc(CSc3nc(-c4ccccc4)cc(=O)[nH]3)n2)cc1OC,n,n,n,n,16µM,n
COC(=O)[C@@]1(Cc2ccc(F)cc2)[C@H]2c3cc(C(=O)N(C)C)n(CC4CC4)c3C[C@H]2CN1C(=O)c1ccccc1,6.3µM,x,x,x,u,x
O=C(C1CCCN(S(=O)(=O)c2ccccc2)C1)N1CCN(c2ncccn2)CC1 (centres undefined),n,n,n,n,n,n
O=c1cnc2cnc(Nc3ccccc3)nc2n1Cc1cccs1,13µM,x,n,x,u,n
Cc1nc(-n2nnc3ccccc32)c2c3c(sc2n1)CCCC3,20µM,n,n,n,u,n
Nc1ccc2oc(-c3ccccc3Cl)nc2c1,x,x,x,3,x,x
COc1ccc(N/C(N)=N/c2nc(CSc3ccc(C)cc3)cc(=O)[nH]2)cc1,n,9.7,n,n,n,n
SMILES,HEK293 cAMP ctrl,GBA activity,Ub-GFP proteasome,Bst PK mod,TSHR ag,USP2a inhib
COc1ccc(NC(=O)CSc2nnc(-c3ccccc3Cl)n2Cc2ccco2)c(OC)c1,20µM,n,x,n,u,n
CCCn1c(C)nc2c(NC3CCN(Cc4ccccc4)CC3)nc(C)nc21,n,x,n,x,n,x
COC(=O)c1ccc(CSc2nc3c(c(=O)n2-c2ccc(F)cc2)SCC3)o1,n,u,n,n,3.2µM,n
C[C@@H](CSC(=N)N)C(N)=O,n[11.4 µM],x,n[9.17 µM],x,n[11.4 µM],x
COc1cccc(NC(=O)/C=C\c2ccc(Cl)cc2)c1,32µM,x,n,x,u,x
Cn1c(=O)[nH]c(=O)c2c1nc(CN1CCOCC1)n2Cc1ccccc1,n,n,n,n,n,n
N#CCCn1c(=O)c(-c2ccccc2)nc2cnc(Nc3ccccc3)nc21,10µM,x,n,x,u,u
COc1ccc(Cc2nnc3n2N=C(c2cc4ccccc4o2)CS3)cc1OC,25µM,n,n,n,u,n
Nc1[nH]c(=S)[nH]c(=O)c1N=Nc1c(Br)cc(S(N)(=O)=O)cc1Br,n[11.4 µM],x,n[9.17 µM],x,n[11.4 µM],x
COC(=O)C1=C(C)N(Cc2ccccc2)C2=C(C(=O)c3ccccc3)C(c3ccccc3)[C@@](O)(C(=O)OC)C(=O)N2C1c1ccccc1 (some centres undefined),n[11.4 µM],x,x,x,n[11.4 µM],x
N#Cc1nc(-c2ccco2)oc1N1CCCC1,n,n,n,n,n,n
Cc1ccccc1NC(=O)CSc1nc2c(c(-c3ccco3)c1C#N)CCCC2,n,n,n,n,x,n
COC(=O)[C@@H]1CC[C@H](C)[C@@H](c2ccc(C)cc2)N1C(=O)c1ccc(/C=N\O[C@@H]2O[C@H](COC(C)=O)[C@H](OC(C)=O)[C@H](OC(C)=O)[C@H]2OC(C)=O)cc1,n[11.4 µM],x,x,x,n[11.4 µM],x
CCN(c1ccccc1)c1cc(NC)[n+](C)c(C)n1,32µM,x,n,x,u,x
CCCSc1nc(N2CCOCC2)c2c(c1C#N)CCCC2,x,x,x,n,x,x
COc1ccc(Oc2ncc3nc(-c4cccc(C#N)c4)c(=O)n(CCC#N)c3n2)cc1,u,x,n,x,u,n
Cc1ccccc1-c1nnc(-c2ccc(Br)cc2)o1,3.2µM,n,n,4.4,u,n
Cc1cccnc1Nc1nc(-c2ccc(O)cc2O)cs1,n,u,n,1.67,n,u
COc1ccc(N2CCN(C(=O)CSc3nnc(C)c(=O)[nH]3)CC2)cc1,1.26µM,n,n,n,u,n
Cc1ccc(-c2csc(=S)n2CC(=O)OCC(=O)NCc2ccco2)cc1,32µM,n,n,n,u,n
CCc1ccc2oc(-c3cccc(NC(=O)c4cccnc4)c3)nc2c1,n,u,n,4.1,n,n
COc1ccc(-c2cn3c4c(sc3n2)CCCC4)cc1,n,n,n,0.54,n,n
CNc1ncncc1-c1ccccc1C,n,x,n,x,n,n
C/C(=N/S(=O)(=O)c1ccc(Cl)c(Cl)c1)OCC(C)(C)C,n[11.4 µM],x,n[9.17 µM],x,n[11.4 µM],x
COc1cccc(Cn2c(=O)cnc3cnc(Nc4ccccc4)nc32)c1,u,x,u,x,u,n
SMILES,HEK293 cAMP ctrl,GBA activity,Ub-GFP proteasome,Bst PK mod,TSHR ag,USP2a inhib
COc1ccc(N/C=C(\C#N)c2nc3ccccc3n2C)c(OC)c1,x,x,x,10,x,x
COc1ccc(-n2c(=O)cnc3cnc(N(C)C)nc32)cc1,n,x,u,x,n,n
CC1CCC2C(=O)N3C(CCC(C)C3c3ccc(-c4ccco4)cc3)C(=O)N2C1c1ccc(-c2ccco2)cc1 (centres undefined),n[11.4 µM],x,x,x,n[11.4 µM],x
CSc1nc(N2CCOCC2)c2c(c1C#N)CCCCC2,25µM,n,n,n,u,n
O=C1C=CC(=O)C2=C1C1c3ccccc3C2c2ccccc21,n,x,x,x,n,x
O=C(NC1CCCCC1)C(c1ccncc1)N(C(=O)Cn1nnc(-c2cccs2)n1)C1CCCC1 (centres undefined),u,x,n,n,u,x
CCCC[C@@H]1C[C@H]1C(NC(=O)c1ccccc1)c1ccccc1 (some centres undefined),13µM,x,x,x,u,x
